Shown are actives, neighbours in structure and some others; about 7% of the full set was active somewhere.
D3 antag: qHTS of D3 Dopamine Receptor Antagonist: qHTS; D(3) dopamine receptor (Homo sapiens), P35462; D3R cells, DiscoveRx beta-arrestin luminescence, antagonist mode; stronger effect = lower value; max response, negative = inhibition, %; hit rate 2.5% among 360,000; in the data active means max response below about -50%; inconclusive means no clear call, values can overlap the other calls
Target sequence (P35462 whole entry, looked up): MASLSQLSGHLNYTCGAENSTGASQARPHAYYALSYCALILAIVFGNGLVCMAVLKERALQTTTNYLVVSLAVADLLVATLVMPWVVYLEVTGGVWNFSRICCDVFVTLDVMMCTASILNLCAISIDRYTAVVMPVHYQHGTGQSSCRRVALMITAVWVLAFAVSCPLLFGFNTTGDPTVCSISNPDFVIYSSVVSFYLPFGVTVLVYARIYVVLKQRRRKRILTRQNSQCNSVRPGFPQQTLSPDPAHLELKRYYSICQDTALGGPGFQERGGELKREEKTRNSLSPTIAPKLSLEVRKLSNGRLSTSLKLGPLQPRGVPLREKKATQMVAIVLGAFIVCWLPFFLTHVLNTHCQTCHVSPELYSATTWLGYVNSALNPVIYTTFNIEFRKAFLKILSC
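Cells plated overnight at 1500 cells/well, then exposed to library compounds with dopamine controls for 90 minutes at 37 degrees C. DiscoveRx reagent added for 30–60 minutes at room temperature; luminescence read, quantitative HTS format.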
IL1B secr inh: qHTS for Inhibitors of Inflammasome Signaling: IL-1-beta AlphaLISA Primary Screen; AID 743279, 2014; THP-1 LPS/ATP IL-1B secretion, AlphaLISA, 16 h; stronger effect = lower value; hit rate 4.7% among 360,000; activity change, % at 57.5 µM; in the data active means activity change below about -50%; inconclusive means mostly about -30% to -49%
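Secreted IL-1B measured by AlphaLISA bead assay after 16 h compound exposure of THP-1 cells; compounds (final up to 57.5 uM) added 1 h before LPS (250 ng/mL) and ATP (1.25 mM) stimulation; lower signal means less secretion.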
ATXN2 expr inh: Primary qHTS for Inhibitors of ATXN expression; HEK-293 ATXN2-luciferase reporter, luminescence, 24 h; Potency, µM (titrated, usually from 57 µM), actives largely listed as inhibitors; hit rate 0.72% among 360,000; further: nearly all actives have a fitted effect of over 55% in size
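qHTS (up to 57 uM final) was run with 24 h compound exposure of reporter cells at 37 °C. Each well was multiplexed: SteadyGlo luminescence measured ATXN2-luciferase expression after a fluorogenic Gly-Phe-AFC viability readout (25 uM final).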
a7 integrin act: qHTS for Activators of Integrin-Mediated Alleviation for Muscular Dystrophy; alpha7betagal myoblasts, beta-gal FDG fluorescence, 48 h; Potency, µM (titrated, usually from 38.3 µM), usual class: activators; hit rate 0.064% among 350,000; AID 624291, 2012; further: nearly all actives have a fitted effect of over 60% in size
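Alpha7betagal+/- myoblasts (passage 13) were plated 16-24 hr, then exposed to compounds (1:260 dilution of DMSO stock) for 48 hours at 37C. After MPER lysis, β-galactosidase reporter activity was read as FDG fluorescence (ex 480/em 540) after 30 minutes.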
D3 ag: qHTS of D3 Dopamine Receptor Agonist: qHTS | D(3) dopamine receptor (Homo sapiens), P35462 | AID 652048, 2013 | hit rate 0.58% among 410,000 | max activation, % | D3R DiscoveRx beta-arrestin cells, luminescence, 90 min; in the data active means max activation above about 30%
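Agonist mode: compounds and dopamine controls were applied to plated cells for 90 min at 37 degrees C after an overnight attachment at 1500 cells/well. Luminescent read-out followed 30 - 60 minutes at room temperature with DiscoveRx detection reagent.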
ATXN viability: Viability Counterscreen for Primary qHTS for Inhibitors of ATXN expression; S2 cells (HEK-293 line with an ATXN2-luciferase reporter) viability, CellTiter-Fluor protease fluorescence, 24 h; Potency, µM (doses to about 56.7 µM), actives largely listed as cytotoxic; hit rate 0.49% among 400,000; further: nearly all actives have a fitted effect of over 40% in size
A number is an active result; n = inactive; u = inconclusive; x = no result shown. Unless noted, the call rests on the fitted dose curve; in most records, active means well fitted curve in the direction sought with a large enough effect; inconclusive means small, poorly fitted or top-dose-only effect, or another doubt; inactive means no such curve, though single readings can be large; an effect the other way counts as inactive or inconclusive.

SMILES | D3 antag | IL1B secr inh | ATXN2 expr inh | a7 integrin act | D3 ag | ATXN viability
Cc1ccccc1N1CC(C(=O)Nc2nnc(SCCN3CCOCC3)s2)CC1=O (stereo not drawn) | n | n | n | n | n | n
COc1ccc(CN2CCN(C(=O)c3cccs3)CC2)c(OC)c1OC | -86.1 | n | n | n | n | n
CCN1CCN(c2ccc(N3CCN(S(=O)(=O)c4cccc([N+](=O)[O-])c4)CC3)nn2)CC1 | n | n | x | n | n | n
CCN(CC(=O)Nc1ccc(NC(C)=O)cc1)C(=O)Cc1ccc(Cl)c(Cl)c1 | n | n | n | n | n | n
NC(c1csc(Nc2nncc3ccccc23)n1)C1CCCCC1 (stereo not drawn) | n | -78 | u | x | n | u
O=C(NNC(=O)c1cccnc1SCc1cccc([N+](=O)[O-])c1)c1ccccn1 | n | n | 7.94µM | n | n | n
O=C(Nc1ccccc1Cl)c1ccc(Cl)cc1Cl | n | n | n | n | n | n
COc1ccc(-c2cc3nc(C)cc(N4CCN(C(=O)c5ccoc5)CC4)n3n2)cc1 | n | u | n | n | n | n
Cc1c(N=Cc2ccc(Br)s2)cccc1[N+](=O)[O-] | n | n | n | n | n | n
CN(C)c1ccc(Nc2nc(N)c3ccccc3n2)cc1 | n | -96 | 5µM | n | n | n
COCCNC(=O)c1cccc(OC2CCN(Cc3cccc(SC)c3)CC2)c1 | u | u | n | n | n | n
Cc1ccc(CS(=O)(=O)CCC(=O)NCCN2CCCCC2C)cc1 (stereo not drawn) | n | n | n | n | n | n
COc1ccccc1NC(=S)NNC(=O)c1c(Cl)c(C)nn1C | n | n | n | n | n | n
O=C(Nc1ccn(CCCN2CCN(c3ccccc3)CC2)c(=O)n1)OCc1ccccc1 | n | n | n | n | n | u
CN(c1ccccc1)S(=O)(=O)c1ccc(NC(=O)c2ccccc2C(=O)O)cc1 | n | n | n | n | n | n
O=C(N/N=C/c1cc(Cl)cc([N+](=O)[O-])c1O)c1ccc2c(c1)OCO2 | -67 | n | u | n | n | u
CC(C)CCNC(=O)C1CCCN(S(=O)(=O)c2ccc3c(c2)CC(C)N3C(=O)C2CC2)C1 (stereo not drawn) | n | -55 | n | n | n | n
Cc1cc2c(cc1C)N(C(=O)CCl)CC(=O)N2 | n | -65 | x | n | n | u
CCOC(=O)c1c(C)[nH]c(C)c1S(=O)(=O)NCCN1CCN(c2ccccc2F)CC1 | -57.7 | n | n | n | n | n
CCOc1ccc(CN2CCc3nc(Nc4ccc(OC)cc4OC)ncc3C2)cc1 | x | x | n | x | n | n
Cc1ccc(CN2CCN(Cc3cnc(C)[nH]3)CC2CCO)cc1 (stereo not drawn) | n | n | n | n | n | n
COc1ccc(S(=O)(=O)N(C)CC(=O)NCCN2CCOCC2)cc1 | n | n | n | u | n | n
CS(=O)(=O)c1ccc([C@@H](O)[C@@H](CF)NC(=O)C(Cl)Cl)cc1 | n | n | n | x | n | n
CSc1nc2ccc(NC(=O)c3nn(C(C)C)c(=O)c4ccccc34)cc2s1 | n | -52 | n | n | n | n
C#CCOCCOCCOCCNc1nc(N2CCN(C(=O)Cn3cc(CCO)nn3)CC2)nc(N2CCN(C(=O)[C@H]([C@@H](C)CC)n3cc(CCCN=C(N)N)nn3)CC2)n1 | n | n | n | n | 53 | n
SMILES | D3 antag | IL1B secr inh | ATXN2 expr inh | a7 integrin act | D3 ag | ATXN viability
O=C(CSC1=NCCN1)Nc1cccc(C(F)(F)F)c1 | -65 | -99 | n | n | n | n
Cc1ccc(C(=O)N2CCOCC2)cc1[N+](=O)[O-] | n | n | n | n | n | n
COc1ccc(-c2c(-c3cc(OC)cc(OC)c3)n(C)c3ccc(-c4ccc(S(N)(=O)=O)cc4)cc23)cc1 | n | -54 | n | n | n | n
CCOC(=O)c1c(SCCN2CCCC2)n(-c2ccccc2)c(=S)n(-c2ccccc2)c1=O | -119.3 | -111.5 | 22.4µM | n | n | u
O=C(c1ccc(S(=O)(=O)N2CCOCC2)cc1)N1CCc2ccccc21 | n | n | n | n | n | n
COc1ccc(S(=O)(=O)N2CCN(c3ccccc3)CC2)cc1OC | n | x | n | n | n | n
CC(C)(C)c1ccc(Cn2nnc3c(=O)[nH]c(C4CCN(C(=O)c5ccco5)CC4)nc32)cc1 | n | -67.2 | n | n | 31.5 | n
O=C(NNC(=S)Nc1ccc(F)c(Cl)c1)c1ccccc1Br | n | -61.7 | n | n | n | n
O=C1OCC(c2ccccc2)=C1c1ccc(S(=O)(=O)N2CCOCC2)s1 | n | n | n | n | n | n
CC(C)c1ccc(Nc2c([N+](=O)[O-])c(=O)n(C)c3ccccc23)cc1 | n | -66 | n | n | n | u
CCOC(=O)c1sc(NC(=O)C(CC)OC(=O)c2ccco2)nc1C (stereo not drawn) | n | -84 | n | n | n | n
O=c1cc(-c2ccccc2)c2cc3c(cc2[nH]1)OCCO3 | n | n | n | n | n | n
COc1cc(/C=N/Nc2ccc3ccccc3c2)ccc1OC(=O)c1ccco1 | n | n | n | n | n | n
COc1cc(C(=O)/C=C/c2cccnc2)ccc1O | u | -99 | n | n | n | n
O=C(Cn1cc(C(F)(F)F)ccc1=O)NCC1CCCO1 (stereo not drawn) | n | n | n | n | n | n
CC1(C)CC(CC(=O)NC(=S)Nc2ccc([N+](=O)[O-])cc2)C(=O)O1 (stereo not drawn) | -83 | n | n | n | n | n
CC(C)(C)c1nc(SCC(=O)N2CCCC2)c2ccccc2n1 | n | n | n | n | n | n
N#Cc1cccc(NC(=O)CN2C(=O)NC(Cc3ccccc3)C2=O)c1 (stereo not drawn) | n | n | x | n | n | x
Cc1cc(C(=O)Nn2c(-c3ccncc3)nc3ccccc3c2=O)ccc1[N+](=O)[O-] | n | n | n | n | n | n
CSCC[C@H](NC(=O)C1=NN(c2c(F)c(F)cc(F)c2F)C(=O)CC1)c1nc2ccccc2[nH]1 | n | n | n | n | n | n
